FBW7 activator = activators of human E3 ligase FBW7. Q969H0. AlphaScreen FBW7–phospho-cyclin E peptide binding, activator screen. normalized activity (activation), % at 26.1 µM. 650,000 compounds, 0.13% hits. AID 1259310; in the data active = normalized activity above about 1.9%;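 also: purified mutant Fbw7 with reduced substrate affinity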
GPR151 ag = activates the human receptor GPR151; Q8TDV0; PathHunter beta-arrestin GPR151 cells, luminescence; activation, % at 11.2 µM; 650,000 compounds, 1% hits; AID 1508602; in the data active = activation above about 4.9%;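 also: 0% = median of compound wells and 100% = cells with positive control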
TEAD-YAP block = TEAD-YAP interaction inhibition. HEK-TIYL cells, TEAD-Gal4/YAP UAS-luciferase luminescence. 640,000 compounds, 1.4% hits. inhibition, % at 9.12 µM; in the data active = inhibition above about 32%;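 also: 0% = median of test compound wells and 100% = reference inhibitor wells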
MITF inh = blocks human microphthalmia-associated transcription factor; AlphaScreen MITF homodimerization, bead proximity signal; inhibition, % at 2.6 µM; 650,000 compounds, 0.91% hits; in the data active = inhibition above about 50%;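 also: 0% = vehicle wells with protein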
Target sequence (O75030 whole entry, looked up): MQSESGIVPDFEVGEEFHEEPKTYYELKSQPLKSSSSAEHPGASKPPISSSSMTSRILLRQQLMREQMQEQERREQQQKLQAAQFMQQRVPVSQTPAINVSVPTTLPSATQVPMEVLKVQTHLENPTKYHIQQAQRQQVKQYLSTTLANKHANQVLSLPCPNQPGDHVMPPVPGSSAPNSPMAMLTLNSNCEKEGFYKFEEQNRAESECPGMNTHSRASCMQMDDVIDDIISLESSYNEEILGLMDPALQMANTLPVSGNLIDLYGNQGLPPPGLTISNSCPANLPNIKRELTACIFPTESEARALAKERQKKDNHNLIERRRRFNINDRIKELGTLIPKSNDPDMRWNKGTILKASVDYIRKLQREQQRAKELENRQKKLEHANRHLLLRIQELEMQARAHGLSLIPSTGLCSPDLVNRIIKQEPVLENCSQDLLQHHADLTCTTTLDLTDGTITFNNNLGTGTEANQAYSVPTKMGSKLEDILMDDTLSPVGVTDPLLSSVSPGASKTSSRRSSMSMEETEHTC
Numbers without * were called inactive; . = no result shown. Rows were chosen to be rich in hits. Some 3.5% of all compounds tested hit in one or more screens of this group.

SMILES | FBW7 activator | GPR151 ag | TEAD-YAP block | MITF inh
Cc1ccc(C(=O)Nc2ccc(Cl)c([N+](=O)[O-])c2)cc1 | 0 | 2 | -52 | -4
CC(=O)N(C1=C(N2CCCCC2)C(=O)c2ccccc2C1=O)c1ccc(C)cc1 | 0 | -1 | -12 | 24
COc1c(Cl)cc(C(=O)NN)cc1Cl | 0 | -1 | 56* | 6
O=c1c([N+](=O)[O-])c(N2CCCCC2)c2ccccc2n1Cc1ccccc1 | 1 | 0 | -4 | 21
COc1ccccc1C(NC(C)=O)c1cc([N+](=O)[O-])c2cccnc2c1O (stereo unspecified) | -1 | 0 | -8 | 85*
C/C(=N\NC(=O)c1ccccc1)c1ccc(N)cc1 | 0 | 0 | -64 | 10
O=C(O)/C=C\C(=O)N(Cc1ccc2c(c1)CCO2)C1CC1 | 0 | -1 | -4 | 12
O=C(O)c1cc(O)c(O)c(O)c1 | 0 | 1 | 1 | 76*
COCc1cc(CN(C)C2CCCCC2)c(O)c2ncccc12 | -2 | 0 | 74* | 67*
CN1C(=O)C2ON(c3ccc(Cl)cc3)C(c3ccccc3)C2C1=O (stereo unspecified) | 0 | -1 | 11 | 6
Cc1cc(C(=O)CSc2nnc(N)s2)c(C)n1Cc1ccco1 | 0 | -1 | 37* | 7
COc1ccc(S(=O)(=O)N2CCCC(C(=O)Nc3cccc(SC)c3)C2)cc1C (stereo unspecified) | 0 | 3 | 9 | 6
COc1ccc(-c2nc3c(c4c2C[C@H](c2ccccc2)OC4)CN(C(=O)N[C@@H](C)c2ccccc2)CC3)c(C)c1 | 0 | -1 | . | -5
COC(=O)c1cccc(NC(=O)COc2cc(C)ccc2C(C)(C)C)c1 | 0 | 0 | 2 | 14
COc1ccc(C2C(C(=O)Nc3cc(OC)c(OC)c(OC)c3)c3ccccc3C(=O)N2C)cc1 (stereo unspecified) | 0 | 0 | 54* | -6
Clc1cccc(OCCn2cncn2)c1Cl | 0 | 1 | -5 | 47
Clc1ccccc1N1CCN(Cc2ccco2)CC1 | 0 | 0 | 0 | 2
Cc1ccc(-c2c3c(nc4sc(C(=O)Nc5ccccc5)c(N)c24)CCCC3)cc1 | 0 | -2 | 2 | -17
CN(C)CCNC(=O)c1cc2c(-c3ccc(Cl)cc3)nn(C)c2s1 | 1 | -1 | 68* | 11
Nc1c(C(=O)Nc2nccs2)sc2nc3c(cc12)CCCC3 | 0 | -1 | 77* | -19
CC(C)n1cnc2c(NCc3nc4ccccc4[nH]3)nc(-c3ccc(C(N)=O)cc3)nc21 | 0 | -1 | 77* | 5
Cc1ccnc(NC(=O)C2CCCC2)c1 | 0 | 0 | -11 | 16
Cc1ccc(OCCN)c(Br)c1 | 0 | 1 | -1 | 3
O=C(CN1C(=O)c2ccccc2C1=O)NCC1COc2ccccc2O1 (stereo unspecified) | 0 | -2 | -1 | 1
O=C(Nc1nc2ccccc2[nH]1)c1ccco1 | 0 | -6 | -50 | -1
SMILES | FBW7 activator | GPR151 ag | TEAD-YAP block | MITF inh
Cc1nn(-c2ccccc2)c(Cl)c1/C=N/Nc1ncnc(N)c1[N+](=O)[O-] | 0 | 2 | 32* | 2
COC(=O)c1ccccc1NC(=O)CSc1nc2ccccc2c(=O)[nH]1 | 0 | 0 | 5 | 2
Cc1cc(NC(=O)[C@H]2C[C@@H](c3ccco3)NS(=O)(=O)N2C)no1 | 0 | 0 | -1 | -7
Cn1cccc1CN1CC[C@H]2[C@H](CCC(=O)N2Cc2ccc(F)cc2)C1 | 0 | -2 | 7 | 6
Cc1ccc(N=C(NN)c2ccc3ccccc3n2)cc1 | 0 | -1 | 92* | 37
COc1cccc(C(=O)/C=C/Nc2ccc([N+](=O)[O-])cc2OC)c1 | 0 | 0 | 35* | 1
CCCCOc1ccc(NC(=O)C(=O)NC)cc1 | 1 | -1 | -8 | 19
NC(=O)c1ccc(-c2nc(NCCc3ccc(O)cc3)c3ncn(-c4ccsc4)c3n2)cc1 | 0 | -1 | 43* | 8
Fc1ccccc1-c1cn2c3c(nnc2n1)CCCC3 | 0 | -1 | 92* | -1
CCCC1N=C(c2cccc(OC)c2)CC(c2cc(Br)ccc2O)N1 (stereo unspecified) | 0 | 2 | 39* | 1
CCCCc1nc2cc(N)c(C)nc2n1Cc1ccc([N+](=O)[O-])cc1 | 0 | 1 | -5 | 7
CCn1c(SCC(=O)c2ccccc2)nnc1-c1ccccn1 | -1 | 0 | -58 | 6
C=CCN=c1scc(-c2ccco2)n1/N=C/c1ccc(O)c(O)c1O | -1 | -1 | 55* | 3
Cc1cc2cc(CCNS(=O)(=O)c3ccc([N+](=O)[O-])cc3)c(=O)[nH]c2cc1C | 1 | 1 | 45* | 19
COc1ccccc1C(=O)NC1CCC(NC(=O)c2ccccc2OC)CC1 (stereo unspecified) | 0 | 0 | 15 | -11
Cc1ccc(NC(=O)c2ccccc2Cl)cc1C | 0 | -4 | -9 | 3
Nc1nnc(CC(=O)N2CCCCC2)s1 | 2.1* | -1 | 5 | 12
COC(=O)CNS(=O)(=O)Nc1ccc(-c2nc3ccc(C)cc3s2)cc1 | 0 | -6 | 67* | 9
CCOc1ccc(N=C(NN)c2ccc3ccccc3n2)cc1 | 0 | 2 | 94* | 2
O=C(O)/C=C/c1ccc(O)c(O)c1 | 0 | 0 | -5 | 46
O=C1NC(=O)N(Cc2ccco2)C(=O)/C1=C\c1ccc(-c2ccc([N+](=O)[O-])cc2)o1 | 0 | 0 | -6 | 75*
C=CCOc1c(Cl)cc(CNn2nnnc2N)cc1OC | 0 | 4 | -1 | 17
Cc1cc(O)c(NC(=O)c2cc([N+](=O)[O-])ccc2Cl)cc1C | 1 | -1 | 43* | 6
Cc1ccc(Cc2cnc(NC(=O)COc3ccccc3)s2)cc1 | 0 | 0 | 52* | 14
CCN(CC)CCn1c(=N)n(CC(=O)c2ccc(C)cc2)c2ccccc21 | 3.3* | 0 | 13 | 18
Cc1ccc2c(c1)cc1c(=O)n(CC(=O)NCc3cccc(Br)c3)nc(C)n12 | 0 | -1 | -13 | -2
CN(CC(=O)Nc1ccc(F)cc1)C(=O)CCl | 0 | -3 | 42* | 16
O=C(NC1CC1)c1ccc(-c2nc(NCCOc3ccccc3)c3ncn(-c4ccccc4)c3n2)cc1 | 0 | 2 | -2 | 4
CCCS(=O)(=O)N1CCN(Cc2cccnc2)CC1 | 0 | 3 | 2 | 46

Source: PubChem (The Scripps Research Institute Molecular Screening Center)
